From the supplement of paper PMC9262897, “Low-cost anti-mycobacterial drug discovery using engineered E. coli” (Nature Communications, 2022) come the findings set out here.

In this experiment the test system is E. coli TESEC Mtb Alr. Kind of experiment: growth (OD600 after 10 h); higher = more growth (less inhibition). To be noted: compound 0.1 mM. The procedure:
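TESEC Mtb Alr E. coli, or the Alr+ wild-type control, in 384-well plates with Prestwick library compounds at 0.1 mM and 1% DMSO, across arabinose induction levels of 1E3 to 1E7 nM. Growth is read as OD600 after 10 h at 37 °C in triplicate biological replicates.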

The mark [1] stands for this setting: arabinose 1000 nM, raw OD600 reference: median of DMSO wells 0.294, cell-free background 0.041.
[2] abbreviates: arabinose 10000 nM, raw OD600 reference: median of DMSO wells 0.264, cell-free background 0.041.
Where [3] appears, read: arabinose 100000 nM, raw OD600 reference: median of DMSO wells 0.201, cell-free background 0.041.
[4] abbreviates: arabinose 1000000 nM, raw OD600 reference: median of DMSO wells 0.193, cell-free background 0.041.
Setting [5] is: arabinose 10000000 nM, raw OD600 reference: median of DMSO wells 0.146, cell-free background 0.041.

Structures can show the parent of a compound that is named as a salt. ± gives the standard deviation of the averaged measurements.

`CCCCN1CCCCC1C(=O)Nc1c(C)cccc1C` (stereo not given) [Bupivacaine hydrochloride]: the growth by setting is: under setting [1], 0.301 ± 0.0072; under setting [2], 0.247 ± 0.0053; under setting [3], 0.21 ± 0.0045; under setting [4], 0.167 ± 0.0039; under setting [5], 0.157 ± 0.0046.
The corresponding values for `CN1C(C(=O)Nc2ccccn2)=C(O)c2ccccc2S1(=O)=O` [Piroxicam] are 0.229 ± 0.0073, 0.253 ± 0.0061, 0.18 ± 0.013, 0.127 ± 0.0038 and 0.155 ± 0.003.
The corresponding values for `COC(=O)[C@H]1[C@H]2C[C@@H]3c4[nH]c5cc(OC)ccc5c4CCN3C[C@H]2C[C@@H](OC(=O)c2cc(OC)c(OC)c(OC)c2)[C@@H]1OC` [Reserpine] are 0.234 ± 0.027, 0.223 ± 0.02, 0.214 ± 0.012, 0.193 ± 0.012 and 0.214 ± 0.0036.
Taken in the same sequence, the figures for `O=C(O[C@@H]1C[C@@H]2C[C@H]3C[C@H](C1)N2CC3=O)c1c[nH]c2ccccc12` [Dolasetron mesilate] were 0.25 ± 0.0086, 0.238 ± 0.0033, 0.137 ± 0.0054, 0.0823 ± 0.0017 and 0.114 ± 0.0051.
Turning to `COc1cc(C(=O)NC2CCCNC2)cc(OC)c1OC` (stereo not given) [Troxipide], the growth reads like this: under setting [1], 0.286 ± 0.012; under setting [2], 0.255 ± 0.0049; under setting [3], 0.205 ± 0.016; under setting [4], 0.191 ± 0.02; under setting [5], 0.134 ± 0.0027.
The corresponding values for `Nc1nc(=O)c2nc(CNc3ccc(C(=O)N[C@@H](CCC(=O)O)C(=O)O)cc3)cnc2[nH]1` [Folic acid] are 0.306 ± 0.0062, 0.239 ± 0.0047, 0.244 ± 0.028, 0.149 ± 0.0059 and 0.1653 ± 0.0014.
Taken in the same sequence, the figures for `O=C1C(CC[S+]([O-])c2ccccc2)C(=O)N(c2ccccc2)N1c1ccccc1` (stereo not given) [Sulfinpyrazone] were 0.244 ± 0.0079, 0.241 ± 0.006, 0.17 ± 0.01, 0.151 ± 0.0048 and 0.146 ± 0.0031.
The corresponding values for `Cc1cc(C(=O)NNCc2ccccc2)no1` [Isocarboxazid] are 0.319 ± 0.014, 0.28 ± 0.0081, 0.234 ± 0.0096, 0.198 ± 0.0079 and 0.158 ± 0.0025.
